# In PMC7862700, “An all-to-all approach to the identification of sequence-specific readers for epigenetic DNA modifications on cytosine”:
# Legend:
# Assay in all cases: DAPPL (digital affinity profiling via proximity ligation, sequencing); 10 mM Tris-HCl pH 7.5, 50 mM NaCl, 1 mM DTT, 4% glycerol, room temperature, 30 min; GST-TFs on glutathione beads, 16-mer random dsDNA library, 0.1% formaldehyde crosslink after washing; high values mean tight binding
# Conditions in all cases: protein: recombinant; tags: N-terminal GST; dsDNA, one strand shown
# ELK1 = target: T1, ELK1 (Homo sapiens, UniProt P19419 1-428)
# T1 sequence: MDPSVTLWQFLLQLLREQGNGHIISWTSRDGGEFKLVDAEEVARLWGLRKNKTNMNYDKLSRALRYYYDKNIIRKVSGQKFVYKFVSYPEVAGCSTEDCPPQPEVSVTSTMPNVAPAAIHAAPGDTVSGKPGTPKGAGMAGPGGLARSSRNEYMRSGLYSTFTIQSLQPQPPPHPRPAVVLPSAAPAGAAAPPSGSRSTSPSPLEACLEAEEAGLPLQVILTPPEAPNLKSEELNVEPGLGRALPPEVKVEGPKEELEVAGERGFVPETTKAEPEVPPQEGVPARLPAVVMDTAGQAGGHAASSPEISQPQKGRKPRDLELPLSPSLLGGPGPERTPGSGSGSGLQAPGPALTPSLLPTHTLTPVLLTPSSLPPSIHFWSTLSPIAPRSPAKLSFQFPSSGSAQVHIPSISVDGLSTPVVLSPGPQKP
# Procedure, shortened: (§1)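 Beads coated with glutathione captured GST-fused human transcription factors that had been expressed in yeast, and the factors were then given DNA barcodes and pooled with a tag-only sample. The pools were incubated with 200 nmole of a random double-stranded 16-mer DNA library in Tris/NaCl/DTT/glycerol buffer for 30 min at room temperature, washed, crosslinked with 0.1% formaldehyde and proximity-ligated with BsaI/T4 ligase at 37 °C for 1 h. PCR amplification and Illumina NextSeq500 sequencing came last. Binding signal is each hexamer's read frequency for a factor divided by its frequency for the tag-only sample.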
# GABPA = target: T2, GABPA (Homo sapiens, UniProt Q06546 1-454)
# T2 sequence: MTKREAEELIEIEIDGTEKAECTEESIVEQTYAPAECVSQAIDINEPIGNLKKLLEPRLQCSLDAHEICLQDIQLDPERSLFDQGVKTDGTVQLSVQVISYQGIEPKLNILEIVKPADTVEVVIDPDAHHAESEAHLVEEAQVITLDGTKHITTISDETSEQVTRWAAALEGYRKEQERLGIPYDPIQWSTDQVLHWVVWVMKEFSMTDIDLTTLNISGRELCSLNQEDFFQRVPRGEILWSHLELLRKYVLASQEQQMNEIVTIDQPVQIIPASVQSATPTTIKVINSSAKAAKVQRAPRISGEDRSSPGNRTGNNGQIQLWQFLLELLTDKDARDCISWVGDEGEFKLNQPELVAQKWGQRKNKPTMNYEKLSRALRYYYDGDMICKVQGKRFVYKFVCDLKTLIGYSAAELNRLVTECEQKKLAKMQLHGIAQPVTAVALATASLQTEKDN
# Procedure, shortened: as §1
# ERG = target: T3, ERG (Homo sapiens, UniProt P11308 1-479)
# T3 sequence: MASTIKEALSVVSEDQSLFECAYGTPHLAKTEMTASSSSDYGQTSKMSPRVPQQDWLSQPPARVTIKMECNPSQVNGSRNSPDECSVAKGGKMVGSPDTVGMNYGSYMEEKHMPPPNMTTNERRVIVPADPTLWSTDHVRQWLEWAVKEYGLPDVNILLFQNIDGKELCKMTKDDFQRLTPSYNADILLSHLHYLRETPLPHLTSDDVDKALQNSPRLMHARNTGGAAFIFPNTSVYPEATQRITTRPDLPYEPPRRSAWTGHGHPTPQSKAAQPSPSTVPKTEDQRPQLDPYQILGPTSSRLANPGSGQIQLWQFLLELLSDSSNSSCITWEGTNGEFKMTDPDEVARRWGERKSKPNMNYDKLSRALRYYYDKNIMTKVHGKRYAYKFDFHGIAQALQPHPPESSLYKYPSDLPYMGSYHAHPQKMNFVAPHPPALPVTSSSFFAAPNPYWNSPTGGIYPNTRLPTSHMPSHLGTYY
# Procedure, shortened: as §1
# ELF1 = ELF1 (Homo sapiens, UniProt P32519 1-619)
# Procedure, shortened: as §1
# EHF = target: T4, EHF (Homo sapiens, UniProt Q9NZC4 1-300)
# T4 sequence: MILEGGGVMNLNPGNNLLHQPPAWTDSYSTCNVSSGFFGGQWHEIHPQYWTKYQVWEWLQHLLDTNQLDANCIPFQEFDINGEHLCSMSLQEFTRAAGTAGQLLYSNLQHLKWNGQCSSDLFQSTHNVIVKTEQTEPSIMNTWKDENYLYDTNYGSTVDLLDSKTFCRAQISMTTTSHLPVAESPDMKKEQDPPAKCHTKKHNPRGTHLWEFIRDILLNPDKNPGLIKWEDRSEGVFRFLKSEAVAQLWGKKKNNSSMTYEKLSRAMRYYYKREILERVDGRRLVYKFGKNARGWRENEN
# Procedure, shortened: as §1
# SPIB = SPIB (Homo sapiens, UniProt Q01892 1-262)
# Procedure, shortened: as §1
# ELK3 = target: T5, ELK3 (Homo sapiens, UniProt P41970 1-407)
# T5 sequence: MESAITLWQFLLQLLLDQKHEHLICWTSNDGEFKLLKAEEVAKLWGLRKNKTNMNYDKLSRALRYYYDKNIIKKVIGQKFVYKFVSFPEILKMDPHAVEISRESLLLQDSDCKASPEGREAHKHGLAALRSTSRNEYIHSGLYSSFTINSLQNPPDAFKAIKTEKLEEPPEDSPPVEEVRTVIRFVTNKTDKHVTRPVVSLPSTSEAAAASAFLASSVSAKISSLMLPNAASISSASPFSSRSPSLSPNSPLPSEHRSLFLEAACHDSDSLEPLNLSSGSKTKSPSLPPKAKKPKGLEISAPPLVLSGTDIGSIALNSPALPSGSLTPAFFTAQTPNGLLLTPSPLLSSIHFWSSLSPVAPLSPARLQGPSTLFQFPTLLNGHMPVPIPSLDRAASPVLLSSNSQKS
# Procedure, shortened: as §1
# ETV5 = ETV5 (Homo sapiens, UniProt P41161 1-510)
# Procedure, shortened: as §1
# SPIC = target: T6, SPIC (Homo sapiens, UniProt Q8N5J4 1-248)
# T6 sequence: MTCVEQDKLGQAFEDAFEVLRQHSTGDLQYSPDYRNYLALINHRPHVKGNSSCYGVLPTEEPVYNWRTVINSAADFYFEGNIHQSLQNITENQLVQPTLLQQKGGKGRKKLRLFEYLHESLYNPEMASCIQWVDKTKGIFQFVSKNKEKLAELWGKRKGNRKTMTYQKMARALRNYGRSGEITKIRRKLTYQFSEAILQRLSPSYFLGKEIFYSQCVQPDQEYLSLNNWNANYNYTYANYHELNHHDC
# Procedure, shortened: as §1
# ELF4 = ELF4 (Homo sapiens, UniProt Q99607 1-663)
# Procedure, shortened: as §1
# ELF3 = target: T7, ELF3 (Homo sapiens, UniProt P78545 1-371)
# T7 sequence: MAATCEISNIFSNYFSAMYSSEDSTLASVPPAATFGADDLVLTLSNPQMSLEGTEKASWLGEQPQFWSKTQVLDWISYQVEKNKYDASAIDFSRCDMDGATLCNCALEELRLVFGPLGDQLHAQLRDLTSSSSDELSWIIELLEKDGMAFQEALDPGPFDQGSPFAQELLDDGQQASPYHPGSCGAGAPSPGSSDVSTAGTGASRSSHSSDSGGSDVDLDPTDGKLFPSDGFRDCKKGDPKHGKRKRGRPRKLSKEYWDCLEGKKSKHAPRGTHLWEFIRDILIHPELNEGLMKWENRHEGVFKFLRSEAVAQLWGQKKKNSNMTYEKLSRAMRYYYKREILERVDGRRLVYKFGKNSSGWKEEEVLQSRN
# Procedure, shortened: as §1
# ETV1 = ETV1 (Homo sapiens, UniProt P50549 1-477)
# Procedure, shortened: as §1
# ERF = target: T8, ERF (Homo sapiens, UniProt P50548 1-548)
# T8 sequence: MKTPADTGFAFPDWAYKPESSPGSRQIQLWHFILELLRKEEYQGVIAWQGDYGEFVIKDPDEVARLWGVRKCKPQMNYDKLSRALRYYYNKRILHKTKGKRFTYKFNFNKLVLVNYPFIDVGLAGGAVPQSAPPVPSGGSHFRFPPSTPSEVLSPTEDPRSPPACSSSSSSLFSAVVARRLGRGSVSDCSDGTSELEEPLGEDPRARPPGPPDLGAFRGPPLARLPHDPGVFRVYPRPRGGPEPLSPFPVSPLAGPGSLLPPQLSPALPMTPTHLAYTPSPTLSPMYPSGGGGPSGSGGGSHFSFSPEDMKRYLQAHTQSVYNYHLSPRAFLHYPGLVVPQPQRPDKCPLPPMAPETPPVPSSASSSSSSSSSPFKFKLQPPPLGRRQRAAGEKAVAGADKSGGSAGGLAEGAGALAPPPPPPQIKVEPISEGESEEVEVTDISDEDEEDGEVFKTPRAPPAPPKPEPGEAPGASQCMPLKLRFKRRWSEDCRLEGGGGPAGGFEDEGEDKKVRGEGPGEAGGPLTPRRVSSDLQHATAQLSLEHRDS
# Procedure, shortened: as §1
# ETV3L = target: T9, ETV3L (Homo sapiens, UniProt Q6ZN32 1-361)
# T9 sequence: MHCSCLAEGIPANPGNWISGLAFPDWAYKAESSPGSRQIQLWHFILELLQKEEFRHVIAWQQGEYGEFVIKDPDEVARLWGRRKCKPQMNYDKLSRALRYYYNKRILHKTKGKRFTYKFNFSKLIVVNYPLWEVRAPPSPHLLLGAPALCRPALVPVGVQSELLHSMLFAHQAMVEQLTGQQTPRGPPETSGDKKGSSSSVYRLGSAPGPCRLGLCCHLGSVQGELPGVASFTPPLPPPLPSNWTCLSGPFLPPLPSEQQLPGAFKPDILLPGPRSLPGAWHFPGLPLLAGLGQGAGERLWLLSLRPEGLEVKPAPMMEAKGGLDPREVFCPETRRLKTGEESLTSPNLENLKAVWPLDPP
# Procedure, shortened: as §1
# ETS2 = target: T10, ETS2 (Homo sapiens, UniProt P15036 1-469)
# T10 sequence: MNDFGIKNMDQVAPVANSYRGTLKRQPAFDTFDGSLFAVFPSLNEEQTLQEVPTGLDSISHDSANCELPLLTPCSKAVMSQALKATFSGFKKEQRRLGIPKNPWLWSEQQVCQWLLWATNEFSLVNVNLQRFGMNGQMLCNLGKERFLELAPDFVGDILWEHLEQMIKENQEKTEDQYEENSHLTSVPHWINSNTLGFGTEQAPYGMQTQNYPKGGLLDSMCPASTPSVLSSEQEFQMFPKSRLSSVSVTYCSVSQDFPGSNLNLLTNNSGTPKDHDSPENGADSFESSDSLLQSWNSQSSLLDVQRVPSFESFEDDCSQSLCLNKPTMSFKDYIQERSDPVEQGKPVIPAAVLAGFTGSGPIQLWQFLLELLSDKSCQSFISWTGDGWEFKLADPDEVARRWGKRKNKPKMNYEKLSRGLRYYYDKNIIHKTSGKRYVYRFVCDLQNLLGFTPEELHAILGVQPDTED
# Procedure, shortened: as §1
# SPDEF = target: T11, SPDEF (Homo sapiens, UniProt O95238 1-335)
# T11 sequence: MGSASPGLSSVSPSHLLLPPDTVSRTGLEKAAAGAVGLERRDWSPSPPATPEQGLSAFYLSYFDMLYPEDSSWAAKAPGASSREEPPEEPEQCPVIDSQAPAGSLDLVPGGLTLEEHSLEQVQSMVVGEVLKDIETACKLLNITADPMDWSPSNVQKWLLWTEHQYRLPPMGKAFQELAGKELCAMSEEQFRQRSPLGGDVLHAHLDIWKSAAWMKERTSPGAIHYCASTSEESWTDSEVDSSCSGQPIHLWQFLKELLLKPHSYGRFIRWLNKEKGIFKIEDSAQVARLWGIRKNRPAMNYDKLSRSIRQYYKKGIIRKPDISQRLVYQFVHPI
# Procedure, shortened: as §1
# ETV7 = target: T12, ETV7 (Homo sapiens, UniProt Q9Y603 1-341)
# T12 sequence: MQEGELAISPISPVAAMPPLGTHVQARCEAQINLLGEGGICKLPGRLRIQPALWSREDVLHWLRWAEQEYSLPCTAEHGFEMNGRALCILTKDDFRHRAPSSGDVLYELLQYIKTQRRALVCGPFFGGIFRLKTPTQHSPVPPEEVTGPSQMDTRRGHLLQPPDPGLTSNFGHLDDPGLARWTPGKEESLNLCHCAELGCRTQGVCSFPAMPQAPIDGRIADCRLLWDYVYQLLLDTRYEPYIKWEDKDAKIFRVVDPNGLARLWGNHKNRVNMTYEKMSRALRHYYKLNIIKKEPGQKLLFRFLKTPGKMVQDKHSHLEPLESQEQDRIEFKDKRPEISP
# Procedure, shortened: as §1
# ETV3 = target: T13, ETV3 (Homo sapiens, UniProt P41162-2 1-143)
# T13 sequence: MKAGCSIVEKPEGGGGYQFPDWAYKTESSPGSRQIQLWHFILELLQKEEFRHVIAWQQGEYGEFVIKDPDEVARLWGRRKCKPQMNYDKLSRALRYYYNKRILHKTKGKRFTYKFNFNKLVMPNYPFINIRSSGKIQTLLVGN
# Procedure, shortened: as §1
# ETV6 = ETV6 (Homo sapiens, UniProt P41212 1-452)
# Procedure, shortened: as §1
# Sequence of ETV5 (P41161 whole entry): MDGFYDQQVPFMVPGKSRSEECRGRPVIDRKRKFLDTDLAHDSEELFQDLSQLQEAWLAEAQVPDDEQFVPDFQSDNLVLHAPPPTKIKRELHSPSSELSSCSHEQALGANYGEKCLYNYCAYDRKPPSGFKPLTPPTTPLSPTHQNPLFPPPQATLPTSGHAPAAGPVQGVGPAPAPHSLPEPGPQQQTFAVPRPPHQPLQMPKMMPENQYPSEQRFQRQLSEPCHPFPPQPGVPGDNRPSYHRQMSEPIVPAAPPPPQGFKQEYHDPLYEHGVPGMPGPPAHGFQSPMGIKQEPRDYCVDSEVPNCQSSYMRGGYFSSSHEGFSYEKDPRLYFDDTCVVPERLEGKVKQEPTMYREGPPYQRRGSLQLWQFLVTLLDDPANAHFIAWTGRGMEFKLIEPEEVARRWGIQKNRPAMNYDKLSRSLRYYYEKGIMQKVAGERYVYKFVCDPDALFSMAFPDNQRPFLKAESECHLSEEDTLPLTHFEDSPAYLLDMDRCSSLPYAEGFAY
# Sequence of ETV6 (P41212 whole entry): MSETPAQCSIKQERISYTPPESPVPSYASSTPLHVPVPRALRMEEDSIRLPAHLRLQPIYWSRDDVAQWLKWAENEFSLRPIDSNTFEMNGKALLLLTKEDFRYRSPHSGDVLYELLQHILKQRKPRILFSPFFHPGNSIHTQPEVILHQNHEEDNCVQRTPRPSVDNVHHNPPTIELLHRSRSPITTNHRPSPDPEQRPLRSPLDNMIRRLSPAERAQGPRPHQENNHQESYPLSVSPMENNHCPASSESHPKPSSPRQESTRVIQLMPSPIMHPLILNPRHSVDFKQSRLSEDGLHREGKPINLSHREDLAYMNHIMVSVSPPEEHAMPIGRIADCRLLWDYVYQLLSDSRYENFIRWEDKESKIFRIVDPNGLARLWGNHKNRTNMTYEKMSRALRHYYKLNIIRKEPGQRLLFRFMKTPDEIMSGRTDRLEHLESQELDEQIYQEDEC
# Sequence of ELF4 (Q99607 whole entry): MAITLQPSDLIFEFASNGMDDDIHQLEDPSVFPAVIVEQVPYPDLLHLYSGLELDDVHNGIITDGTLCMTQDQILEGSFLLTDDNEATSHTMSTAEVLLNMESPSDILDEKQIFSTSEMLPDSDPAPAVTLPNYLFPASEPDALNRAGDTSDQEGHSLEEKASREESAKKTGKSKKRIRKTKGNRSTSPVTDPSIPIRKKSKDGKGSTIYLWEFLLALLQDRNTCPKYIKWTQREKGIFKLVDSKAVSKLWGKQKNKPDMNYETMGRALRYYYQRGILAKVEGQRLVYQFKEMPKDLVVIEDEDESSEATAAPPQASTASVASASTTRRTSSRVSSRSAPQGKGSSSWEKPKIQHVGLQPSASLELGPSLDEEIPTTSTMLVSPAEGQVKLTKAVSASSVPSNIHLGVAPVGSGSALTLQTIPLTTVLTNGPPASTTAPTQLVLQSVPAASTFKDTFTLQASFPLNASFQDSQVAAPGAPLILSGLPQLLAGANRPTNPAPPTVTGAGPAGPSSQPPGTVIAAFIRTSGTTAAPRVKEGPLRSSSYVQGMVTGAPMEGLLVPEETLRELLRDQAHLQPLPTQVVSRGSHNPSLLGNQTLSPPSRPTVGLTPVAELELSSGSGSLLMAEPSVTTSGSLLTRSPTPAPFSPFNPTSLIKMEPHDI
# Sequence of ELF1 (P32519 whole entry): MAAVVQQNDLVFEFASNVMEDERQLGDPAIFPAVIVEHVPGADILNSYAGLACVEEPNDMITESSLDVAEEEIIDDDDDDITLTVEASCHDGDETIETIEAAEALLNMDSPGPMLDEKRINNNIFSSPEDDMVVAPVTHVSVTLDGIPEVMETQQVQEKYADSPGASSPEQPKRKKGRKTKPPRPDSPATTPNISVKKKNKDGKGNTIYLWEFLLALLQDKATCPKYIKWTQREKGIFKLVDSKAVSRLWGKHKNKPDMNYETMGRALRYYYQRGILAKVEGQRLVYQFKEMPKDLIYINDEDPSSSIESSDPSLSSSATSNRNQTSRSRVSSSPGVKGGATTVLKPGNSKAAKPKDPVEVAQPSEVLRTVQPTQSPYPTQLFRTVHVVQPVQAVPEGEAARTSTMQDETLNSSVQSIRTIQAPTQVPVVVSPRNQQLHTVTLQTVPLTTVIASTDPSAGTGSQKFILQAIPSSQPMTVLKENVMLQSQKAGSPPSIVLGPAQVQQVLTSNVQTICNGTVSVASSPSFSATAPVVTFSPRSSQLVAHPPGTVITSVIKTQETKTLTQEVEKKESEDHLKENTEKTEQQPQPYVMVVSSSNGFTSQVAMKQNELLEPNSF
# Sequence of ETV1 (P50549 whole entry): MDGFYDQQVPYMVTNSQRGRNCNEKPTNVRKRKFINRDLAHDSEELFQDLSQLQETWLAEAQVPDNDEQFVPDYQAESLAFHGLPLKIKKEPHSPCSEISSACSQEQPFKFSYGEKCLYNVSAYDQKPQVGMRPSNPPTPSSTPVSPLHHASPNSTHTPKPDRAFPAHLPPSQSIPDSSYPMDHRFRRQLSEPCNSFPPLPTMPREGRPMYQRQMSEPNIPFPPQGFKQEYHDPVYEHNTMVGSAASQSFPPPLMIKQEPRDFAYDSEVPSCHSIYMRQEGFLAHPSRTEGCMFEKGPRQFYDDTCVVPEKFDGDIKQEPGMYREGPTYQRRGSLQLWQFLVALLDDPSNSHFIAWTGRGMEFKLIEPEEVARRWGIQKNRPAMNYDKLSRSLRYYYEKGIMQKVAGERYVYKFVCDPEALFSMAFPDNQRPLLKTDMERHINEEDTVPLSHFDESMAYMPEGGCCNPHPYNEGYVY
# Sequence of SPIB (Q01892 whole entry): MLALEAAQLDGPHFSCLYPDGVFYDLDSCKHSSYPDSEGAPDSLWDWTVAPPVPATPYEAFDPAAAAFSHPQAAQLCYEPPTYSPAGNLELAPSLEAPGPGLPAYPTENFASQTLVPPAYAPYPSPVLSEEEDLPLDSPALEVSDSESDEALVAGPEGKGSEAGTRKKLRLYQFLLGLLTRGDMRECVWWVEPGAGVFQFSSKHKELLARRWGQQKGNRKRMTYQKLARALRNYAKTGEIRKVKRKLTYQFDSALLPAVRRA
sequence,measurement,setting,value
AGTGCA,binding signal,ELK1,"1.1 fold enrichment (6-mer frequency, TF over GST control)"
same,binding signal,GABPA,"1.1 fold enrichment (6-mer frequency, TF over GST control)"
same,binding signal,ERG,"1.07 fold enrichment (6-mer frequency, TF over GST control)"
same,binding signal,ELF1,"1.07 fold enrichment (6-mer frequency, TF over GST control)"
same,binding signal,EHF,"1.09 fold enrichment (6-mer frequency, TF over GST control)"
same,binding signal,SPIB,"1.08 fold enrichment (6-mer frequency, TF over GST control)"
same,binding signal,ELK3,"1.13 fold enrichment (6-mer frequency, TF over GST control)"
same,binding signal,ETV5,"1.14 fold enrichment (6-mer frequency, TF over GST control)"
same,binding signal,SPIC,"1.21 fold enrichment (6-mer frequency, TF over GST control)"
same,binding signal,ELF4,"1.03 fold enrichment (6-mer frequency, TF over GST control)"
same,binding signal,ELF3,"1.16 fold enrichment (6-mer frequency, TF over GST control)"
same,binding signal,ETV1,"1.11 fold enrichment (6-mer frequency, TF over GST control)"
same,binding signal,ERF,"1.12 fold enrichment (6-mer frequency, TF over GST control)"
same,binding signal,ETV3L,"1.03 fold enrichment (6-mer frequency, TF over GST control)"
same,binding signal,ETS2,"1.08 fold enrichment (6-mer frequency, TF over GST control)"
same,binding signal,SPDEF,"1.07 fold enrichment (6-mer frequency, TF over GST control)"
same,binding signal,ETV7,"1.18 fold enrichment (6-mer frequency, TF over GST control)"
same,binding signal,ETV3,"1.05 fold enrichment (6-mer frequency, TF over GST control)"
same,binding signal,ETV6,"1.16 fold enrichment (6-mer frequency, TF over GST control)"
